Measurements reported in PubChem BioAssay (NCI).
The panel holds about 83,000 compounds, 20% with a hit somewhere; the sample as a whole holds those more often.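 48-hour exposure, single concentration, 96-well plates; percent growth endpoint where 0 means no net growth. Active: below 10.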 Values without a mark were called inactive. Active and inactive are the calls of the source.

System: HL-60(TB) leukemia
Experiment: NCI-60 one-dose screen, 48 h (100 = growth as untreated, 0 = no growth, -100 = all killed)
Conditions: 10 µM unless noted

Row | SMILES | growth
1 | O=C(CCCCCCN1CC(=O)N2[C@H](c3ccc(Br)cc3)c3[nH]c4ccccc4c3C[C@@H]2C1=O)NO | 5.8% (active)
2 | COc1cc(-c2[nH]ncc2Nc2ccc(Cl)cc2)cc(OC)c1OC | 42.3%
3 | O=C1C=CC2(O)OC(c3ccccc3)CC(=O)C2=C1O (stereo not given) | 50.5%
4 | CC(=O)Nc1ccc(O)c(C)c1 | 104%
5 | O=C(NCCCO)c1cc(Cl)ccc1O | -13.5% (active)
